Measurements: PubChem BioAssay (NCATS)
Inconclusive results are not listed. Where a call stands in place of a potency, no number is given. Activity calls are given as the source filed them. The call rests on the fitted dose curve; in most records, active means well fitted inhibition curve with a large enough effect; inconclusive means small, poorly fitted or top-dose-only effect; inactive means no such curve, though single readings can be large or run the other way.

assay: qHTS for Inhibitors of ATXN expression: Validation (AID 588378); conditions: cell-based ATXN2 expression reporter assay, luminescence; series mostly up to 57.1 µM; further: nearly all actives have a fitted effect of over 75% in size
From the text: Spinocerebellar ataxia type 2 (SCA2) is a multisystem neurodegenerative disease caused by a dominantly-acting mutation leading to expansion of a polyQ domain in the ataxin-2 protein (ATXN2). SCA2 patients develop progressive ataxia and later lose function in other neuronal systems. Prominent parkinsonian signs develop in some patients. Similar to many neurodegenerative disorders, no symptomatic or disease-modifying treatments are known.
The primary objective of project is to identify compounds inhibiting ATXN2 expression and to test them for efficacy in SCA2 mouse models. To this end, in a collaboration between Dr. Daniel Scoles and scientists at NCGC, a cell-based assay adapted to high-throughput screening has been developed to screen the NIH Molecular Libraries Small Molecule Repository (MLSMR).
NIH Chemical Genomics Center [NCGC]
NIH Molecular Libraries Probe Centers Network [MLPCN]
Assay Submitter (PI): Stefan Pulst and Daniel Scoles, University of Utah
4 ul of HEK293-ATXN2-FFLuc cell suspension (TBD cells/microL in phenol-red free DMEM) are dispensed into Greiner white solid bottom 1536-well assay plates, yielding a final well density of TBD cells/well. Plates are incubated for 2 hrs at 37 degrees C in 5% humidified CO2 to allow cell attachment. Compounds are then transferred via Kalypsys pin tool equipped with 1536-pin array (10nl slotted pins, V&P Scientific, San Diego, CA). In addition, duplicate serial dilutions of the control compounds ChemBridge 5553825, a previously identified ATXN2 expression inhibitor, and a known luciferase inhibitor, are pin-transferred. After incubation at 37 degrees C in 5% humidified CO2 for 24 hrs, CellTiter-Fluor reagent (1 ul) (Promega, Madison, WI) is then added and plates are incubated for 30 minutes, before being transferred to a ViewLux high-throughput CCD imager (PerkinElmer), wherein single end-point fluorescence measurements are acquired using the 405 nm excitation/525 nm emission filter set to assess cell viability. Next, Bright-Glo luciferase substrate detection reagent (3 ul) (Promega, Madison, WI) is added to each well and incubated for an additional 5 minutes. Luminescence is then measured on the ViewLux imager equipped with a clear emission filter using a 2 sec exposure.
Potency means the concentration at half of the fitted maximal effect.

Compound | Potency
CNCCC(Oc1ccc(C(F)(F)F)cc1)c1ccccc1 (stereo unspecified) | 14.1 µM (active)
COc1ccccc1N1CCNCC1 | inactive
CCCC(C)(COC(N)=O)COC(=O)NC(C)C (stereo unspecified) | inactive
CCCN1CCC[C@@H]2Cc3nc(N)ncc3C[C@H]21 | inactive
C[C@@H]1O[C@@H](O[C@H]2C[C@@H](O)[C@]3(CO)[C@H]4[C@H](O)C[C@]5(C)[C@@H](C6=CC(=O)OC6)CC[C@]5(O)[C@@H]4CC[C@]3(O)C2)[C@H](O)[C@H](O)[C@H]1O | inactive
CC[C@@H](CO)NC(=O)[C@@H]1C=C2c3cccc4c3c(cn4C)C[C@H]2N(C)C1 | inactive
Cc1c(OCC(F)(F)F)ccnc1CS(=O)c1nc2ccccc2[nH]1 (stereo unspecified) | inactive
COc1ccc(C(CN(C)C)C2(O)CCCCC2)cc1 (stereo unspecified) | inactive
NCC(O)c1ccc(O)cc1 (stereo unspecified) | inactive
CC(O)(CS(=O)(=O)c1ccc(F)cc1)C(=O)Nc1ccc(C#N)c(C(F)(F)F)c1 (stereo unspecified) | inactive
CCC1(C2=NCCN2)Cc2ccccc2O1 (stereo unspecified) | inactive
c1ccc(C2CC2)c(OCC2=NCCN2)c1 | inactive
Nc1ccncc1 | inactive
CC(=O)[C@H]1CC[C@H]2[C@@H]3CC[C@H]4C[C@H](O)CC[C@]4(C)[C@H]3C(=O)C[C@]12C | inactive
NN=C(N)N | inactive
CNCC(O)c1ccc(O)cc1 (stereo unspecified) | inactive

Compound | Potency
CC(=O)[C@H]1CC[C@H]2[C@@H]3CC[C@H]4C[C@](C)(O)CC[C@]4(C)[C@H]3CC[C@]12C | inactive
Cc1cccc(C)c1NC(=O)CN1CCCC1=O | inactive
NCC1(CC(=O)O)CCCCC1 | inactive
CC(C)=CCOc1c2occc2cc2ccc(=O)oc12 | inactive
N#CC(C#N)=Cc1ccc(O)c(O)c1 | inactive
Fc1ccc(C(OCCN2CCN(CCCc3ccccc3)CC2)c2ccc(F)cc2)cc1 | 20 µM (active)
Cc1cccc(C)c1NC1=NCCCS1 | inactive
O=C1NCN(c2ccccc2)C12CCN(CC1COc3ccccc3O1)CC2 (stereo unspecified) | inactive
CC[C@@H](CO)NC(=O)[C@@H]1C=C2c3cccc4[nH]cc(c34)C[C@H]2N(C)C1 | inactive
Cc1cc2c(C(C)C)c(O)c(O)c(C=O)c2c(O)c1-c1c(C)cc2c(C(C)C)c(O)c(O)c(C=O)c2c1O | 7.08 µM (active)
Cc1ncc(CNC(=O)N(CCCl)N=O)c(N)n1 | inactive
Cc1ccc(S(=O)(=O)N[C@@H](CCCCN)C(=O)CCl)cc1 | inactive
CCCN1CCC[C@@H]2Cc3[nH]ncc3C[C@H]21 | inactive
NCC(CC(=O)O)c1ccc(Cl)cc1 (stereo unspecified) | inactive
O=c1[nH]c2ccccc2n1C1CCN(CCCC(c2ccc(F)cc2)c2ccc(F)cc2)CC1 | inactive
